According to the supplement of paper PMC10849652:
About 7,900 targets were measured; listed, in parts, are those with a hit and a random draw of the rest. About 0.6% of all pairs of compound and target were hits. Values without a mark were called inactive.

Experiments:
Assay in all cases: log2 fold change, soluble protein after heating vs DMSO (PISA); higher = thermal stabilisation; K562 cells, 10 uM, 30 min; active = over 0.2 and 3.5 SD of the protein, either way, in both replicates (recomputed)
[1] = compound: COC1=CC=C(C=C1)CN2C=CC3=C2C=C(C=C3)C(=O)NO
In short: (§1)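 K562 cells (2×10^6 cells/mL) were treated with 10 μM compound for 30 min, and aliquots were heated for 3 min over 48°C-58°C. Pooled aliquots were extracted in PBS with 0.5% NP-40 at 4°C, and the supernatant after 21,000xg for 90 min was measured by TMTpro 16plex LC-MS/MS with channel sums equalised. Reported thermal stability, relative to control samples and from duplicates, is a log2 fold change.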

filanesib = compound: CON(C)C(=O)N1N=C(c2cc(F)ccc2F)S[C@@]1(CCCN)c1ccccc1 [filanesib]
In short: as §1

zotarolimus = compound: CO[C@H]1C[C@@H]2CC[C@@H](C)[C@@](O)(O2)C(=O)C(=O)N2CCCC[C@H]2C(=O)O[C@H]([C@H](C)C[C@@H]2CC[C@H](n3cnnn3)[C@H](OC)C2)CC(=O)[C@H](C)/C=C(\C)[C@@H](O)[C@@H](OC)C(=O)[C@H](C)C[C@H](C)/C=C/C=C/C=C/1C [zotarolimus]
In short: as §1

idasanutlin = compound: COc1cc(C(=O)O)ccc1NC(=O)[C@@H]1N[C@@H](CC(C)(C)C)[C@](C#N)(c2ccc(Cl)cc2F)[C@H]1c1cccc(Cl)c1F [idasanutlin]
In short: as §1

alisertib = compound: COc1cc(Nc2ncc3c(n2)-c2ccc(Cl)cc2C(c2c(F)cccc2OC)=NC3)ccc1C(=O)O [alisertib]
In short: as §1

[2] = compound: COc1cc2nc(-c3cc(F)ccc3O)nc(N[C@@H]3CNC[C@H]3C(C)(C)O)c2cc1OC
In short: as §1

gefitinib = compound: COc1cc2ncnc(Nc3ccc(F)c(Cl)c3)c2cc1OCCCN1CCOCC1 [gefitinib]
In short: as §1

[3] = compound: COc1cccc2cc(-c3nc([C@H]4CC[C@H](C(=O)O)CC4)n4ncnc(N)c34)[nH]c12
In short: as §1

lapatinib = compound: CS(=O)(=O)CCNCc1ccc(-c2ccc3ncnc(Nc4ccc(OCc5cccc(F)c5)c(Cl)c4)c3c2)o1 [lapatinib]
In short: as §1

pictilisib = compound: CS(=O)(=O)N1CCN(Cc2cc3nc(-c4cccc5[nH]ncc45)nc(N4CCOCC4)c3s2)CC1 [pictilisib]
In short: as §1

Sequence of UniProt Q9BQB6 (Q9BQB6 whole entry, looked up): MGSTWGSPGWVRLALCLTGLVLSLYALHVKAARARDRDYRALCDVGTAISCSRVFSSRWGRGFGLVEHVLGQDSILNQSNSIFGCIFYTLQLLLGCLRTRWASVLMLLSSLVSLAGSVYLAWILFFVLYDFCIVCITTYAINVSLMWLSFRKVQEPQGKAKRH
Sequence of UniProt Q15642 (Q15642 whole entry, looked up): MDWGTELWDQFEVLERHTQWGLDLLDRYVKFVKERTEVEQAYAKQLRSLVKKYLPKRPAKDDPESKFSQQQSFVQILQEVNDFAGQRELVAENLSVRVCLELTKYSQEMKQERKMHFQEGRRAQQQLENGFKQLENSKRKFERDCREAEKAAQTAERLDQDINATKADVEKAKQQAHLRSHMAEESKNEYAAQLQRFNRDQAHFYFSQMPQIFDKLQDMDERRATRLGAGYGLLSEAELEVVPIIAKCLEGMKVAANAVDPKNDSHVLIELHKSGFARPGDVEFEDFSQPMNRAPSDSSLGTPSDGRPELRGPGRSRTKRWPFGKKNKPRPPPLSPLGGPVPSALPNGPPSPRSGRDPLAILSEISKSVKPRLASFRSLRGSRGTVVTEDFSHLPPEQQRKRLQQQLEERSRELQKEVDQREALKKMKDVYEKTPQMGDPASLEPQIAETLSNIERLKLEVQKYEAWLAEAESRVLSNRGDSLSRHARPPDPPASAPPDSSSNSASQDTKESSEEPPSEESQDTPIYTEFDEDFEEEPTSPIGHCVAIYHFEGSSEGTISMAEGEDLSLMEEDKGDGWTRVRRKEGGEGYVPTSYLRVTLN
Sequence of UniProt Q8NDZ6 (Q8NDZ6 whole entry, looked up): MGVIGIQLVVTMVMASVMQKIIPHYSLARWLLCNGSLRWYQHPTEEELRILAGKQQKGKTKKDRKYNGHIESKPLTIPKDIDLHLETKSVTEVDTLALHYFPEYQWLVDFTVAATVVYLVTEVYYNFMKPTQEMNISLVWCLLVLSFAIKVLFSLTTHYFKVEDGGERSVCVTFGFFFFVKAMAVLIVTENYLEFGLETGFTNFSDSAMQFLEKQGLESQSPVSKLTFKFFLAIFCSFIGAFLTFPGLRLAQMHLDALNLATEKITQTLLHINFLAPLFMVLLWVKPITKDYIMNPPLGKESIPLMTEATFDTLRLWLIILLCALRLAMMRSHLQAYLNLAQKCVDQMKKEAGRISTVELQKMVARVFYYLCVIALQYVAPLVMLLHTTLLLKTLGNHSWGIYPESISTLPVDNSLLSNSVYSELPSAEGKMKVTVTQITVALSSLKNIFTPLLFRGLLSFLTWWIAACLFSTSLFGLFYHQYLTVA
Sequence of UniProt Q9BXJ8 (Q9BXJ8 whole entry, looked up): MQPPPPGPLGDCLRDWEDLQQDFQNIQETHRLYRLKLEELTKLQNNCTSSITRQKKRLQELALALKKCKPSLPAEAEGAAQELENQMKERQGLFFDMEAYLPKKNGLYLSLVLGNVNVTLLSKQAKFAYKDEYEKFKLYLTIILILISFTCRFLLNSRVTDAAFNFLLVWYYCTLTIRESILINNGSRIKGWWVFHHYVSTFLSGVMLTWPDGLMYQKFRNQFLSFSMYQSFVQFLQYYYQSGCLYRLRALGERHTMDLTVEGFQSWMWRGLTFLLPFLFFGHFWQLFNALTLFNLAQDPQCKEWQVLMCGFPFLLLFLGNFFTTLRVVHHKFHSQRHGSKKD
Sequence of UniProt P02585 (P02585 whole entry, looked up): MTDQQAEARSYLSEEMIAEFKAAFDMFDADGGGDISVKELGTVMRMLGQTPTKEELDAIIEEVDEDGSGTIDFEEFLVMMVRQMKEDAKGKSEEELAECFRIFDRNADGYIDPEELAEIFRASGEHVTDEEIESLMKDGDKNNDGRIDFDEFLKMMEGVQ
Sequence of UniProt Q9H6R7 (Q9H6R7 whole entry, looked up): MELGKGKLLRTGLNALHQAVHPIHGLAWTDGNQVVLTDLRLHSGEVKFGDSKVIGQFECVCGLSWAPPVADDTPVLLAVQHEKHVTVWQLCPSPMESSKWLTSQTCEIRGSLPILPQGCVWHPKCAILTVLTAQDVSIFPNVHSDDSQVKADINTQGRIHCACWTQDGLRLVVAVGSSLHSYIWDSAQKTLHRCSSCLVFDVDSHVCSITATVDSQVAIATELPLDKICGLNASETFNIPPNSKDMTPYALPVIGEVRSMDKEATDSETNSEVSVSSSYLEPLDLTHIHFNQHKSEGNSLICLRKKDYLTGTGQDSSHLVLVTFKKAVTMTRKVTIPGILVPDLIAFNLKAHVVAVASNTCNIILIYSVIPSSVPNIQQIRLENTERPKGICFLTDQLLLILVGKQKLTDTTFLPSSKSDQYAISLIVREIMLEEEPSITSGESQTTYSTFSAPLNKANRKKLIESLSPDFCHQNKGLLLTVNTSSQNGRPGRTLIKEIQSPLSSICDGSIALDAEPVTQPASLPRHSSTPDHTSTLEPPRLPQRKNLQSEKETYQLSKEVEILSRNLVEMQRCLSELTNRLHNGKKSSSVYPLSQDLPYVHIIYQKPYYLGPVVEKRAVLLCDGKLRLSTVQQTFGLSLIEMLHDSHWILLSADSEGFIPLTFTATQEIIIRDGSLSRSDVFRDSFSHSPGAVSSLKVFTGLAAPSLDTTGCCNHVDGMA
Sequence of UniProt A3KMH1 (A3KMH1 whole entry, looked up): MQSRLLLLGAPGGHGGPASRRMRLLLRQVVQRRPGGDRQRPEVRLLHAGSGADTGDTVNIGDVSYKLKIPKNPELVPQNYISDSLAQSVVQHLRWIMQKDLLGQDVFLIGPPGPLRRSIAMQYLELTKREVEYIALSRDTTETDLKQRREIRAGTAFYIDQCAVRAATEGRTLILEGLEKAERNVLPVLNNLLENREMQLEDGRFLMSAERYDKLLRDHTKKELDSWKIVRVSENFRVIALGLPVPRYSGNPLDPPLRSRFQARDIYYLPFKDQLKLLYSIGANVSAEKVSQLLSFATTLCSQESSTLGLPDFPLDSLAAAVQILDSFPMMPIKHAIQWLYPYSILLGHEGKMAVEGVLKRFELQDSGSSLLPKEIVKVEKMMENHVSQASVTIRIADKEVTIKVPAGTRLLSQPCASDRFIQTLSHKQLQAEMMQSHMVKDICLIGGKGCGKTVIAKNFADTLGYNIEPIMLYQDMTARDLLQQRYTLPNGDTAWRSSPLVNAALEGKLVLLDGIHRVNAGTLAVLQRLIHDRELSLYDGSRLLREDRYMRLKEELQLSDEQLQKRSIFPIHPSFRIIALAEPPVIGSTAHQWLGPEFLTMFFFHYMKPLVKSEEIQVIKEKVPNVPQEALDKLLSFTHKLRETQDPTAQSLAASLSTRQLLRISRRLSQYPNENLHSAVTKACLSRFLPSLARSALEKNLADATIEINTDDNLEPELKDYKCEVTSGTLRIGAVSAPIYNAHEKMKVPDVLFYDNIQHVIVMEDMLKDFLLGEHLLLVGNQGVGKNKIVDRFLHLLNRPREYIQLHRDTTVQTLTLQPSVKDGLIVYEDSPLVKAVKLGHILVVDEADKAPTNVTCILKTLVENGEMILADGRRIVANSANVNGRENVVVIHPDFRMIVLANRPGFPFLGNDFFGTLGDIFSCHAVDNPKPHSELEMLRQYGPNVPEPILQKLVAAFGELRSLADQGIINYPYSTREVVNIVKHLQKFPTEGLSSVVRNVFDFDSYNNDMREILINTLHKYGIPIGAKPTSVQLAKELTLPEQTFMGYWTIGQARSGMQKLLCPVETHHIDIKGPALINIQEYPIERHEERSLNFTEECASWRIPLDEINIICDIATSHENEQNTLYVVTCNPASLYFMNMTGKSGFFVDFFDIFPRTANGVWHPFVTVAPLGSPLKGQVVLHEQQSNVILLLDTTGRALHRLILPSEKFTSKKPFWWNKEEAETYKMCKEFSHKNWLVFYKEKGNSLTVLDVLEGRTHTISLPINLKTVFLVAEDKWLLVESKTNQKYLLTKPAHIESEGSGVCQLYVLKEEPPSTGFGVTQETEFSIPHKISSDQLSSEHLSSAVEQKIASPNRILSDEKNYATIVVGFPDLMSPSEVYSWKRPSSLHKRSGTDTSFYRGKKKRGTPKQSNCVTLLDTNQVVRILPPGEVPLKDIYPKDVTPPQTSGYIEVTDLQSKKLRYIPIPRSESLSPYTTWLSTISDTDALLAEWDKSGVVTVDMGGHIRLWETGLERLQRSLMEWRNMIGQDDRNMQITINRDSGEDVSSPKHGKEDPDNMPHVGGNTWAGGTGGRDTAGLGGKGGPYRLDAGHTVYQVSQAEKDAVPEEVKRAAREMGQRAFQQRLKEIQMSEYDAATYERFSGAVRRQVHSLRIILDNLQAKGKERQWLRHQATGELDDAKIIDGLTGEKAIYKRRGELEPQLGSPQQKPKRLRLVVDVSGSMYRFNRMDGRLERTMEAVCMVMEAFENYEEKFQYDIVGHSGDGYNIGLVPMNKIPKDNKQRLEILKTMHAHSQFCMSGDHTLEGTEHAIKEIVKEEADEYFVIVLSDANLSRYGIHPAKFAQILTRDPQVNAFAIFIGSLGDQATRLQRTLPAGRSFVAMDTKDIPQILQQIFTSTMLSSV
Sequence of UniProt Q9Y5K5 (Q9Y5K5 whole entry, looked up): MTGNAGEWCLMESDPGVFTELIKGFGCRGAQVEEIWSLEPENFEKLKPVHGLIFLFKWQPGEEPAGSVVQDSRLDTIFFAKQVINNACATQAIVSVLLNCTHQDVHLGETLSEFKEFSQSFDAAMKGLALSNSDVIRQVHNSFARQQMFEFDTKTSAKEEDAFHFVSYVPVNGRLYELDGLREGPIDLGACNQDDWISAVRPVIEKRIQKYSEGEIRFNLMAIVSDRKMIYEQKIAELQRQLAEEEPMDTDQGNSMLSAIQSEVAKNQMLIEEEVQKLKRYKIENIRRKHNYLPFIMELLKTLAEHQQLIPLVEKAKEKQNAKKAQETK
Sequence of UniProt O43617 (O43617 whole entry, looked up): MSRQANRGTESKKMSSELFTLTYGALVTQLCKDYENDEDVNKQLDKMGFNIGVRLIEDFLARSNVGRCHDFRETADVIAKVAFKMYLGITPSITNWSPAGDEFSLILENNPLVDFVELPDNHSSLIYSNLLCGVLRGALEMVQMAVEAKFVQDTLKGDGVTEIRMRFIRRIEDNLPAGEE

Target | log2 fold change [1] | log2 fold change (filanesib) | log2 fold change (zotarolimus) | log2 fold change (idasanutlin) | log2 fold change (alisertib) | log2 fold change [2] | log2 fold change (gefitinib) | log2 fold change [3] | log2 fold change (lapatinib) | log2 fold change (pictilisib)
TMEM208 (UniProt Q9BTX3) | -0.131 | -0.254 | -0.111 | -0.137 | 0.109 | 0.019 | -0.055 | -0.146 | -0.151 | -0.17
XRCC6 (UniProt P12956) | 0.006 | -0.021 | 0.058 | -0.059 | -0.014 | -0.097 | -0.01 | -0.008 | 0.013 | -0.024
TRAPPC3 (UniProt O43617) | -0.141 | -0.069 | -0.037 | -0.025 | -0.055 | 0.012 | 0.007 | 0.067 | 0.023 | 0.023
XPO1 (UniProt O14980) | 0.074 | -0.121 | 0.004 | -0.123 | -0.003 | 0.023 | -0.032 | 0.001 | -0.023 | -0.071
TMEM120A (UniProt Q9BXJ8) | -0.2 | -0.049 | 0.038 | -0.217 | -0.08 | -0.08 | 0.113 | -0.02 | 0.06 | -0.094
TTI2 (UniProt Q6NXR4) | 0.012 | 0.06 | -0.008 | -0.04 | 0.028 | -0.034 | -0.081 | -0.025 | 0.033 | –
TRMT2A (UniProt Q8IZ69) | -0.322 (active) | 0.061 | 0.016 | 0.04 | -0.051 | -0.158 | -0.006 | -0.071 | 0.016 | -0.096
TRIP10 isoform 2 (UniProt Q15642) | -0.032 | -0.213 | 0.013 | 0.128 | -0.029 | 0.109 | 0.062 | -0.09 | -0.083 | 0.06
TRAM1 (UniProt Q15629) | -0.188 | -0.218 | -0.103 | -0.119 | -0.067 | 0.24 | -0.066 | 0.005 | -0.092 | -0.163
UPF3B (UniProt Q9BZI7) | -0.044 | 0.26 | -0.015 | 0.209 | -0.048 | 0.187 | 0.061 | -0.114 | 0.234 | -0.058
UBE2J1 (UniProt Q9Y385) | -0.209 | 0.119 | 0.046 | -0.12 | -0.259 | 0.232 | -0.035 | 0.241 | -0.064 | -0.081
WDR46 (UniProt O15213) | -0.129 | 0.425 | 0.075 | 0.156 | -0.162 | 0.037 | -0.036 | -0.018 | -0.006 | -0.052
UCHL5 (UniProt Q9Y5K5) | 0.023 | -0.035 | 0.026 | -0.044 | -0.048 | 0.04 | 0.008 | -0.031 | -0.023 | 0.012
TPM2 (UniProt P07951) | 0.503 (active) | -0.024 | 0.013 | -0.026 | -0.058 | -0.055 | -0.003 | -0.14 | 0.166 | -0.181
VPS50 (UniProt Q96JG6) | 0.023 | -0.021 | 0.028 | -0.157 | 0.019 | 0.012 | 0.007 | -0.027 | -0.006 | -0.003
WDR62 isoform 4 (UniProt O43379) | -0.036 | 0.016 | 0.028 | 0.02 | -0.024 | -0.026 | 0.049 | 0.046 | 0.054 | 0.015
WDR47 (UniProt O94967) | 0.057 | -0.014 | -0.006 | -0.071 | 0.21 | -0.029 | -0.001 | 0.061 | -0.007 | 0.077
VPS35L (UniProt Q7Z3J2) | 0.028 | 0.049 | -0.016 | -0.118 | 0.041 | 0.058 | 0.059 | -0.032 | -0.05 | 0.061
VPS52 (UniProt Q8N1B4) | -0.003 | 0.017 | 0.044 | 0.088 | -0.069 | 0.058 | 0.014 | -0.022 | -0.043 | -0.02
VKORC1 (UniProt Q9BQB6) | 0.079 | -0.077 | 0.022 | -0.089 | 0.016 | -0.019 | -0.05 | -0.144 | -0.06 | -0.021
VWA8 (UniProt A3KMH1) | -0.025 | -0.052 | -0.027 | -0.119 | -0.037 | 0.006 | 0.011 | 0.077 | 0 | 0.01
WDCP (UniProt Q9H6R7) | -0.028 | -0.029 | 0.094 | -0.049 | -0.074 | 0.072 | -0.061 | -0.049 | -0.037 | 0.126
TMEM161B (UniProt Q8NDZ6) | -0.055 | -0.008 | -0.035 | -0.16 | 0.006 | 0.013 | 0.087 | -0.015 | -0.056 | 0.097
WNK1 isoform 7 (UniProt Q9H4A3) | -0.034 | -0.003 | -0.006 | -0.026 | -0.026 | 0.082 | 0 | 0.032 | -0.002 | 0
WDHD1 (UniProt O75717) | 0.013 | -0.003 | 0.031 | 0.005 | 0.036 | 0.011 | 0.013 | -0.012 | 0.006 | -0.015
UTP4 (UniProt Q969X6) | -0.05 | -0.043 | -0.017 | -0.034 | -0.095 | 0.132 | 0 | 0.029 | -0.006 | 0.035
TXNRD1 (UniProt Q16881) | 0.018 | -0.101 | 0.006 | -0.144 | -0.012 | -0.023 | 0.026 | 0.052 | -0.055 | 0.062
TNNC2 (UniProt P02585) | -0.037 | 0.038 | -0.006 | 0.007 | -0.172 | 0.014 | 0.008 | 0.045 | -0.027 | 0.025
WASH2P (UniProt Q6VEQ5) | 0.007 | -0.067 | -0.029 | -0.055 | -0.027 | 0.067 | 0.001 | -0.036 | 0.016 | 0.053
XPOT (UniProt O43592) | 0.011 | -0.052 | 0.022 | -0.073 | -0.059 | 0.033 | -0.023 | -0.046 | -0.028 | 0.023
